# Shown are actives, neighbours in structure and some others; about 12% of the full set was active somewhere.
# Sfp PPTase inh – qHTS Assay for Inhibitors of Bacillus subtilis Sfp phosphopantetheinyl transferase (PPTase) | 310,000 tested, 3.5% active | Potency, µM, for the others: largest response in the series, negative = inhibition, most hits filed as inhibitors | Biochemical Sfp PPTase activity, qHTS;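 note: the enzyme is Sfp with the accession as filed and its product quenches rhodamine fluorescence; 0% = enzyme reaction without inhibitor and -100% = no enzyme wells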
#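 Compounds were incubated with enzyme (final 15 nM) for 15 min at room temperature before substrate addition started the reaction. Fluorescence at 525 nm excitation, 598 nm emission was recorded immediately and after 30 minutes.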
# BAZ2B inh – qHTS Assay for Inhibitors of BAZ2B; Bromodomain adjacent to zinc finger domain protein 2B (Homo sapiens), Q9UIF8; AlphaScreen BAZ2B-H3K14Ac peptide displacement; Potency, µM (doses to about 114 µM), inactives show at the highest dose activity change, negative = inhibition, hits mostly inhibitors; 360,000 tested, 4.4% active; AID 504333, 2011; note: % is set by controls: 0 for no effect and ±100 for the full control effect; nearly all actives have a fitted effect of over 60% in size
#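 Inhibition is scored as reduced AlphaScreen emission. The BAZ2B/b-H3(5-23)K14Ac complex (50 nM each) in PBS pH 7.4, 0.01% Tween-20 meets compound (up to 110 uM) for 30 min at RT before bead addition.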
# L3MBTL1 inh – qHTS Assay for the Inhibitors of L3MBTL1; Lethal(3)malignant brain tumor-like protein 1 (Homo sapiens), Q9Y468; AlphaScreen L3MBTL1–H3K9me1 peptide binding; Potency, µM (doses to about 57.1 µM), inactives show at the top dose activity, negative = inhibition, hits mostly inhibitors; 230,000 tested, 0.66% active; note: % is set by controls: 0 for no effect and ±100 for the full control effect; nearly all actives have a fitted effect of over 60% in size
#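 AlphaScreen proximity signal between nickel-chelate acceptor and streptavidin donor beads (final 10 ug/mL) reports binding of 50 nM L3MBTL1 to 75 nM biotin-H3 K9me1 peptide; complex incubated with compounds 30 min at room temperature; cefsulodin titration as control.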
# JMJD2A Tudor – qHTS Assay for Inhibitors of JMJD2A-Tudor Domain. Potency, µM (titrated, usually from 114 µM), for the others: top-dose activity change, negative = inhibition, actives largely listed as inhibitors. AlphaScreen JMJD2A-Tudor / H3K4me3 peptide binding. 390,000 tested, 4.4% active. Lysine-specific demethylase 4A (Homo sapiens), O75164. AID 504339, 2011; note: % is set by controls: 0 for no effect and ±100 for the full control effect; nearly all actives have a fitted effect of over 50% in size
# G9a block – qHTS Assay for Inhibitors of Histone Lysine Methyltransferase G9a | Histone-lysine N-methyltransferase EHMT2 (Homo sapiens), Q96KQ7 | G9a H3K9 monomethylation, AlphaScreen, 2 h | Potency, µM (top dose mostly 102 µM), without a hit: at the highest dose activity, negative = inhibition, actives largely listed as inhibitors | 350,000 tested, 8.8% active; note: % is set by controls: 0 for no effect and ±100 for the full control effect; nearly all actives have a fitted effect of over 75% in size
#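 Compounds were preincubated with 20 nM G9a for 15 min, after which biotinylated H3K9 peptide (500 nM) and SAM (20 uM) started a 2 h room-temperature reaction. Monomethylated product was quantified by antibody-based AlphaScreen chemiluminescence.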
# HP1b chromo inh – HTS for Inhibitors of HP1-beta Chromodomain Interactions with Methylated Histone Tails; Chromobox protein homolog 1 (Homo sapiens), P83916; AlphaScreen HP1-beta / biotin-H3K9me3 peptide binding; Potency, µM (series often up to 114 µM), inactives show top-dose activity change, negative = inhibition, usual class: inhibitors; 390,000 tested, 0.56% active; AID 540317, 2011; note: nearly all actives have a fitted effect of over 70% in size
#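 AlphaScreen: HP1-beta (50 nM) preformed 30 min with biotin-H3(1-18)K9me3 peptide (50 nM) in PBS pH 7.4, 0.01% Tween-20. Compound added for 30 min at RT, then streptavidin donor/nickel chelate acceptor beads (10 ug/mL) for 30 min.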
# * marks the source's active call; other numbers are inactive results; ? = inconclusive; . = no result given; ! = a repeat was not active; [ ] = dose if it differs, or a comment. Calls come from the whole dose curve; as a rule, active = well fitted curve in the direction sought with a large enough effect; inconclusive = small, poorly fitted or top-dose-only effect, or another doubt; inactive = no such curve, though single readings can be large; an effect the other way counts as inactive or inconclusive. Potency is the fitted concentration of half-maximal effect.
SMILES,Sfp PPTase inh,BAZ2B inh,L3MBTL1 inh,JMJD2A Tudor,G9a block,HP1b chromo inh
O=C(O)C1=C(C(=O)O)C2C=CC1C2,.,.,.,89µM*,.,-11%[57 µM]
COc1ccc(C2Nc3ccccc3C(=O)N2Cc2ccccc2)cc1COc1ccc(C)cc1 (stereo unspecified),.,.,.,-14%,.,.
CCCOc1ccc(NC(=O)CC2C(=O)N(c3ccc(C)cc3)C(=O)N2Cc2cccc(OC)c2)cc1 (stereo unspecified),.,-3%,.,-1%,-2%[59 µM],32%
COc1ccc(-n2c(C)cc(C(=O)CN3C(=O)c4ccccc4C3=O)c2C)cc1,4%,-35%,-17%,-28%,1%[59 µM],11%
CCCCCCn1c(=O)c(-c2ccccc2)c(O)c2ccccc21,-12%,8%,.,-5%,36%[12.7 µM],23%
N#Cc1nc(Cc2cccc3ccccc23)oc1NCCN1CCCCC1,0%,79µM*,-6%,?,?,-10%
CC(C)(C)OC(=O)N/N=C/c1ccc(Br)cc1,1%,0%,-19%,6%,-32%,20%
CCN1CCN(S(=O)(=O)c2ccc(Cl)c(C(=O)Nc3ccccc3N3CCCC3)c2)CC1,.,?,-1%,?,24%[0.501 µM],-18%
COc1cc2ncnc(Nc3cccc(Cl)c3)c2cc1OC,56µM*!,-17%,.,.,-12%[59 µM],.
CCOc1ccccc1N1CCN(CC(=O)Nc2cc(C)on2)CC1,16%,-3%,5%,-14%,-1%,12%
O=C(O)c1cc(=O)c2cc(Cl)ccc2[nH]1,-6%,.,.,.,.,.
COCCn1c(=NC(=O)c2cc(Cl)sc2Cl)sc2cc(S(N)(=O)=O)ccc21,11%,-8%,1%,-7%,28µM*,16%
CC(C(=O)Nc1nc(-c2ccc(F)cc2)cs1)N1C(=O)C2CC=CCC2C1=O (stereo unspecified),.,-27%,-3%,-18%,13%[12.7 µM],6%
NC1(C(=O)O)CSSC1,.,.,.,89µM*,.,?
COc1ccc(/C=N/n2c(C)nc3sc(C)c(C)c3c2=O)cc1,10%,3%,4%,-9%,3%,16%
COc1ccc(NC(=O)C2COc3ccccc3C2)cc1Cl (stereo unspecified),.,0%,.,-11%,-6%[59 µM],21%[57 µM]
COc1ccc(OC)c(C(C[N+](=O)[O-])c2c(C)cc3ccccn23)c1 (stereo unspecified),-23%,?,.,?,45µM*,?
CCOc1ccccc1NC(=O)Nc1ccc2c(c1)CCC2,8%,-15%,.,-19%,14%,33%
O=c1c2c([nH]c3ccccc13)CCCC2,-1%,4%,4%,-1%,-2%[59 µM],22%
CC(=O)c1ccc(NC(=O)Cc2cccs2)cc1,5%,50µM*,-26%,?,?,-16%
CCC(=O)N1c2ccc(S(=O)(=O)CCC(=O)NCc3ccc4c(c3)OCO4)cc2CC1C (stereo unspecified),-7%,-6%,-2%,50µM*,12%[0.501 µM],-5%
O=C(Nc1ccc(N2CCCC2)cc1)c1cc(Br)ccc1Cl,9%,-34%,-11%,?,8.9µM*,5%
COc1ccccc1CN1COc2ccc3c(oc(=O)c4ccccc43)c2C1,.,5µM*,.,?,0.79µM*,21%
Cc1cc2oc(C(=O)Nc3sc4c(c3C(=O)NCc3ccco3)CCC4)cc(=O)c2cc1C,.,-20%,.,-22%,8%[59 µM],18%
Cn1c(Oc2ccc(Cl)cc2)c(C=O)c2ccccc21,-6%,43%,24%,6%,58%,59%
SMILES,Sfp PPTase inh,BAZ2B inh,L3MBTL1 inh,JMJD2A Tudor,G9a block,HP1b chromo inh
COc1cc(O)c(C(CCN2CCN(c3ccccc3)CC2)c2cc(OC)c(OC)c(OC)c2)c(OC)c1 (stereo unspecified),-19%,?,.,40µM*,-22%[59 µM],?
O=S(=O)(c1ccccc1)c1nc(-c2ccco2)oc1Nc1ccccc1,3%,?,-14%,-1%,7.9µM*,-6%
CN(C)CCOCCOc1ccc(Cl)cc1C(C)(C)C,-25%,50µM*,0%,3.2µM*,8.9µM*,?
COc1ccccc1NS(=O)(=O)c1cc(NC(=O)C2CCCC2)ccc1N1CCOCC1,20µM*,-27%,-8%,?,8.9µM*,?
COc1ccc2c(-c3ccccc3)cc(SC(C)C(N)=O)nc2c1 (stereo unspecified),-19%,-2%,.,-5%[57.1 µM],13µM*,39%
COc1ccccc1Nc1nc(-c2c(C)nc3ncccn23)cs1,?,?,-13%,-31%,?,?
NS(=O)(=O)c1ccc(CCNC(=O)COC(=O)Cc2c(F)cccc2Cl)cc1,10%,-3%,.,-8%,20%,39%
CCOc1cc(/C=C\c2nc(O)c([N+](=O)[O-])c(=O)[nH]2)ccc1OC(C)C,-4%,-3%,.,-18%,?,25%
CCN(CC)C(=O)Cn1cc(SCC(=O)Nc2cc(OC)ccc2OC)c2ccccc21,.,?,.,-29%,-37%[59 µM],30%
O=C(O)CN1C(=O)/C(=C2\C(=O)N(Cc3ccccc3Cl)c3ccccc32)SC1=S,-5%,?,.,?,14µM*,-36%
CN(CCc1ccccc1)C(=O)c1cccc(NC(=O)Cc2cccc(NC(=O)C3CCN(C(=O)c4ccccc4)CC3)c2)c1,.,.,.,-13%,.,83%
Cc1[nH]c2ccccc2c1/C=N/Nc1cccc(C(=O)O)c1,0%,?,-26%,?,4µM*,-15%
CCNC(=S)NNc1nncc2ccccc12,4µM*,-24%,-14%,?,?,3%
CCOC(=O)C1=CNS(=O)(=O)NC1c1ccc(Br)cc1F (stereo unspecified),.,.,-2%,-19%,.,15%
O=C(CN1C(=O)NC2(CCCC2)C1=O)Nc1cc(Cl)ccc1Oc1ccccc1,.,7%,-2%,-27%,0%[59 µM],21%

# Screening results from PubChem BioAssay.
